Here are results for 23 compounds from PubChem BioAssay (NCATS).

Inconclusive results are not listed. Values without a mark were called inactive. The source made the active and inactive calls. Calls follow the shape of the dose curve; as a rule, active = well fitted curve in the direction sought with a large enough effect; inconclusive = small, poorly fitted or top-dose-only effect, or another doubt; inactive = no such curve, though single readings can be large; an effect the other way counts as inactive or inconclusive.

The target in assay [1] is Rap guanine nucleotide exchange factor 3 (Homo sapiens) (UniProt O95398). Kind of assay: Confirmatory qHTS for antagonist of cAMP-regulated guanine nucleotide exchange factor 3 (EPAC1) (AID 1645880). Also: nearly all actives have a fitted effect of over 55% in size. Also: potency is read from the fitted curve at half-maximal effect. Put shortly: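 Released BODIPY-GDP fluoresces less than Rap1-bound BODIPY-GDP; the signal is followed at 480/540 nm at 5-min intervals over 30 min, after 5 min at room temperature. Reactions contain 100 nM EPAC1, 250 nM RAP1B-BODIPY-GDP and 50 uM GDP; results are normalized to ATA and DMSO.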
On the technique in general: Quantitative high-throughput screening tests each substance at several concentrations.

Assay [2] has the same target. Put plainly: Confirmatory qHTS for agonist of cAMP-regulated guanine nucleotide exchange factor 3 (EPAC1) (AID 1645881).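 Also: EPAC1 catalysed release of BODIPY-GDP from Rap1B seen as fluorescence loss; 100% = effect of cAMP agonist control; nearly all actives have a fitted effect of over 75% in size.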
Assay [3] concerns the target Rap guanine nucleotide exchange factor 4 (Homo sapiens) (UniProt Q8WZA2). Kind of assay: Confirmatory qHTS for agonist of cAMP-regulated guanine nucleotide exchange factor 4 (EPAC2) (AID 1645884).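 Also: nucleotide exchange releases bodipy-GDP from Rap1 and this lowers its fluorescence; % is scaled to controls: 0 for no effect and ±100 for the full control effect; nearly all actives have a fitted effect of over 65% in size.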
Assay [4] has the same target. Kind of assay: Confirmatory qHTS for antagonist of cAMP-regulated guanine nucleotide exchange factor 4 (EPAC2) (AID 1645885). Also: nearly all actives have a fitted effect of over 25% in size. Also: potency is read from the fitted curve at half-maximal effect. As to activity change, negative = inhibition: % is scaled to controls: 0 for no effect and ±100 for the full control effect.
The target in assay [5] is Rap guanine nucleotide exchange factor 3 (Homo sapiens) (UniProt O95398). Kind of assay: Counterscreen qHTS for antagonist of cAMP-regulated guanine nucleotide exchange factor 3 (EPAC1) (AID 1645888). Also: % of control where 0% means no effect. Put shortly:
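Rap1B-BODIPY-GDP 250 nM + GDP 50 uM; cpds 7-pt, final 9.74 nM–152 uM (activator mode) or from 7.32 nM upwards (inhibitor mode); RT; FI 480/540 nm at 5 and 30 min, then ± cAMP, reread.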

Rap guanine nucleotide exchange factor 4 (Homo sapiens), sequence (Q8WZA2 whole entry, looked up): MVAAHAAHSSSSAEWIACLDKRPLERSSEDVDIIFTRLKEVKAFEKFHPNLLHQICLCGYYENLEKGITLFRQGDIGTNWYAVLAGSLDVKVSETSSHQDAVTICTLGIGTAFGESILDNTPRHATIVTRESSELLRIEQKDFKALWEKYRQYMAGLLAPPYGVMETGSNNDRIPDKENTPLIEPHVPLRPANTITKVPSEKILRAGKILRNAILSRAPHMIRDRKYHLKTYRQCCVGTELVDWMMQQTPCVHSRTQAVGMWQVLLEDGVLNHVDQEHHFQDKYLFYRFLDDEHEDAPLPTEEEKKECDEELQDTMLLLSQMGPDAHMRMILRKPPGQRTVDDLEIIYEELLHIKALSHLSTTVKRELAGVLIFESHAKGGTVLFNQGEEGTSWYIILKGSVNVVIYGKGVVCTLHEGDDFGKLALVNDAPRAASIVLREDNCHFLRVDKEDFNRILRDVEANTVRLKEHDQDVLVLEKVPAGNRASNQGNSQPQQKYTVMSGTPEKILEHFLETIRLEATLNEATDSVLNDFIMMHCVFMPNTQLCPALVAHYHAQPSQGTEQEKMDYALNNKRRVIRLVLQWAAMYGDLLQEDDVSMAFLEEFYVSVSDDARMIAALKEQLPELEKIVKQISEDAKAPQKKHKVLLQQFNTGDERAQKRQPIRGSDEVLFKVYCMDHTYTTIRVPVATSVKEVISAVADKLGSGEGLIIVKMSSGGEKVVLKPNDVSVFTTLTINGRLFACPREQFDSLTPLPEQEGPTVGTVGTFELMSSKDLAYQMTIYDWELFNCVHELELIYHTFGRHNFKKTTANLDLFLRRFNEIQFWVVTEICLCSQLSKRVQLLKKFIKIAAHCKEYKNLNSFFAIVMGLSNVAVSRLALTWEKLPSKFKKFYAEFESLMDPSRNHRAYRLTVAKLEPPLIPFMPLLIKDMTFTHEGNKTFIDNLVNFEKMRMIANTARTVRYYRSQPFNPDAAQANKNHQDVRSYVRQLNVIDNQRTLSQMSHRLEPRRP
Rap guanine nucleotide exchange factor 3 (Homo sapiens), sequence (O95398 whole entry, looked up): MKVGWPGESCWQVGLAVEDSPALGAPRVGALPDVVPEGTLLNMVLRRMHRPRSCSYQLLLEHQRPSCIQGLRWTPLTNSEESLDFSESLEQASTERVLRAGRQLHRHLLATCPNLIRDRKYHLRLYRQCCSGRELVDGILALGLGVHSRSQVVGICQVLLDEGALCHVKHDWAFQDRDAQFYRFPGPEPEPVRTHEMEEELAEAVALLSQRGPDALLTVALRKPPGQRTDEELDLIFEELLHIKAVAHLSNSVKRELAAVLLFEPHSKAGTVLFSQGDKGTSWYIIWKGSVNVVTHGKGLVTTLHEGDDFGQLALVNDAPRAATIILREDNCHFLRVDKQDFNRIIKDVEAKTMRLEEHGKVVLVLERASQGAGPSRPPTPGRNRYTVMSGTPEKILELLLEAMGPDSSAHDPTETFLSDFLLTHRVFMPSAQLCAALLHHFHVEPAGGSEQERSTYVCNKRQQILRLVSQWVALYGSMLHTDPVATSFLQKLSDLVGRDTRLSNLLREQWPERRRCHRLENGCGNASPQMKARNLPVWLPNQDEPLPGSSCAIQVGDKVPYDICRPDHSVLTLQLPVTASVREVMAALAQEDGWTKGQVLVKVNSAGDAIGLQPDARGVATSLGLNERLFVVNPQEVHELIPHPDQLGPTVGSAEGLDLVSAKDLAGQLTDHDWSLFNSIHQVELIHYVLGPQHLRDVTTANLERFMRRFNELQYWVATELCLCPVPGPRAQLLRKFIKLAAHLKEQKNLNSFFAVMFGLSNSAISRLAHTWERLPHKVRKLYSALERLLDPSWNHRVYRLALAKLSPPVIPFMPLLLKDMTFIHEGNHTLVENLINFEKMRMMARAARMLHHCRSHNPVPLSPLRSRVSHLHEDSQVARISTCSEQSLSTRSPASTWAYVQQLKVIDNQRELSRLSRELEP

`CCCCCNC(=O)C(c1cc2ccccc2o1)n1c(=O)c(-c2ccco2)nc2ccccc21` (stereo not given): the Potency is 16.9 µM (active) in assay [1] and 10.7 µM (active) in assay [4]. For the same compound, the Potency entry in assay [2], in assay [3] and in assay [5] was “inactive” each time.

As to `Cc1ccc(C)n1-c1c(C(=O)NCCC(C)C)sc2ncccc12`, the Potency result in assay [1], in assay [2], in assay [3], in assay [4] and in assay [5] was “inactive” each time.

Regarding `CCOc1ccc2nc(NC(=O)CSc3nc(-c4ccccc4)c(C#N)c(=O)[nH]3)sc2c1`, the Potency in assay [1] was 56.2 µM (active). For the same compound, the Potency entry in assay [2] and in assay [4] was “inactive” each time. Besides, in assay [3], the activation is 2.22% [at 17.1 µM, percent relative to cAMP agonist control]. The activity change, negative = inhibition in assay [5] was -3.89% [at 30.8 µM].

Consider `Cc1ccccc1C(=O)NCC(=O)N1CCN(c2ccccn2)CC1`, for which the Potency result in assay [1], in assay [2] and in assay [4] was “inactive” throughout. The activation in assay [3] was 9.91% [at 17.1 µM, percent relative to cAMP agonist control]. Further, in assay [5], the activity change, negative = inhibition is -4.53% [at 30.8 µM].

Take `O=C(N/N=C/c1ccc(F)cc1)c1cc(-c2ccco2)nc2ccccc12`: the Potency in assay [1] is 16.9 µM (active). For the same compound, the Potency entry in assay [2], in assay [3], in assay [4] and in assay [5] was “inactive” in each case.

Regarding `CN(c1ccccc1)S(=O)(=O)c1cccc(Cl)c1Cl`, the Potency entry in assay [1], in assay [2], in assay [3], in assay [4] and in assay [5] was “inactive” each time.

As for `COc1ccccc1C(=O)NC(=O)Cn1nc(C)c([N+](=O)[O-])c1C`, the Potency entry in assay [1], in assay [2] and in assay [4] was “inactive” in each case. Besides, in assay [3], the activation is 4.27% [at 17.1 µM, percent relative to cAMP agonist control]. Also, the activity change, negative = inhibition in assay [5] is 11.7% [at 30.8 µM].

As for `COCCCN1C(=O)C(CC(=O)NCc2cccc3ccccc23)CC(C(=O)N2CCCCCC2)=C1C` (stereo not given), the Potency result in assay [1], in assay [2], in assay [3], in assay [4] and in assay [5] was “inactive” throughout.

For the compound `CC1=Nc2ccccc2/C1=C/c1sc(=S)n(-c2cccc(C(=O)O)c2)c1O`, the Potency in assay [1] is 44.7 µM (active). For the same compound, the Potency entry in assay [2] and in assay [4] was “inactive” in each case. For the same compound, in assay [3], the activation was 2.42% [at 17.1 µM, percent relative to cAMP agonist control]. Also, the activity change, negative = inhibition in assay [5] was 11.8% [at 30.8 µM].

`O=C1NC(=Nc2ccccc2Cl)S/C1=C\c1cc([N+](=O)[O-])ccc1O`: the results for the Potency in assay [1] and in assay [4] were 53.6 µM (active) and 26.9 µM (active), respectively. Moreover, the Potency result in assay [2], in assay [3] and in assay [5] was “inactive” each time.

As for `Cc1ccc(C)c(COC(=O)c2cc(S(=O)(=O)N3CCCCC3)ccc2N2CCOCC2)c1`, the Potency entry in assay [1], in assay [2], in assay [3], in assay [4] and in assay [5] was “inactive” throughout.

On to `NC(=O)C1CCN(C(=O)Nc2csc3ccccc23)CC1`, for which the Potency result in assay [1], in assay [2], in assay [3] and in assay [5] was “inactive” throughout. Also, in assay [4], the Potency is 12 µM (active).

As to `COc1cccc(NC(=O)c2csc3c2CCCC3)c1`, the Potency result in assay [1], in assay [2] and in assay [4] was “inactive” throughout. Besides, the activation in assay [3] is 8.66% [at 17.1 µM, percent relative to cAMP agonist control]. For the same compound, the activity change, negative = inhibition in assay [5] was -28.5% [at 30.8 µM].

On to `Cc1ccc(C(NC(=O)C(C)C)c2cc([N+](=O)[O-])c3cccnc3c2O)cc1` (stereo not given), for which the Potency in assay [1] was 35.5 µM (active). Further, the Potency entry in assay [2] and in assay [4] was “inactive” throughout. The activation in assay [3] was 0.958% [at 17.1 µM, percent relative to cAMP agonist control]. Besides, the activity change, negative = inhibition in assay [5] was -17.2% [at 30.8 µM].

Regarding `COc1cc(/C=N/NC(=O)c2ccccn2)ccc1OC(=O)c1ccc(Br)cc1`, the Potency result in assay [1], in assay [2], in assay [3], in assay [4] and in assay [5] was “inactive” throughout.

With `N#CC(=Cc1ccc(-c2ccccc2)cc1)C(=O)c1ccccc1`, the Potency in assay [1] is 39.8 µM (active). The Potency result in assay [2] and in assay [4] was “inactive” throughout. The activation in assay [3] is 0.543% [at 17.1 µM, percent relative to cAMP agonist control]. Besides, the activity change, negative = inhibition in assay [5] was -16.6% [at 30.8 µM].

Consider `CCn1c2ccccc2c2cc(NC(=O)CSc3nnc(-c4cccc(C)c4)o3)ccc21`, for which the Potency entry in assay [1], in assay [2] and in assay [4] was “inactive” each time. The activation in assay [3] was 3.98% [at 17.1 µM, percent relative to cAMP agonist control]. Besides, the activity change, negative = inhibition in assay [5] is 9.03% [at 30.8 µM].

In the case of `COc1ccc(C2NC(=O)N(C)C3=C2C(=O)N(c2cccc(Cl)c2)C3)cc1` (stereo not given), the Potency result in assay [1], in assay [2], in assay [3], in assay [4] and in assay [5] was “inactive” in each case.

As for `CC(CCc1ccccc1)NC(=O)C1CCN(C(=O)c2sccc2-n2cccc2)CC1` (stereo not given), the Potency entry in assay [1], in assay [2], in assay [3], in assay [4] and in assay [5] was “inactive” in each case.

As for `CCOC(=O)C(Cc1ccc(NC(=O)/C(=C\c2ccccc2)NC(=O)c2ccccc2)cc1)N1C(=O)c2ccccc2C1=O` (stereo not given), the Potency entry in assay [1], in assay [2], in assay [3], in assay [4] and in assay [5] was “inactive” throughout.

Take `Cc1ccc(-n2nc(C(=O)N(C)c3ccc(C)c(C)c3)c3c4ccccc4n(C)c3c2=O)cc1`: the Potency result in assay [1], in assay [2], in assay [3] and in assay [5] was “inactive” in each case. In assay [4], the outcome was “inactive [at 12.7 µM]”.

For the compound `O=C(/C=C/c1ccco1)NC(=S)Nc1cccc([N+](=O)[O-])c1`, in assay [1], the Potency is 20 µM (active). For the same compound, the Potency result in assay [2] and in assay [4] was “inactive” throughout. Besides, the activation in assay [3] is 7.76% [at 17.1 µM, percent relative to cAMP agonist control]. Moreover, in assay [5], the activity change, negative = inhibition is -9.95% [at 30.8 µM].

Turning to `O=C(c1ccco1)N(Cc1ccc([N+](=O)[O-])cc1)c1ccc(Br)cc1`, the Potency result in assay [1], in assay [2] and in assay [4] was “inactive” each time. In assay [3], the activation was -0.906% [at 17.1 µM, percent relative to cAMP agonist control]. Also, the activity change, negative = inhibition in assay [5] is 10.5% [at 30.8 µM].
